{
  "source": "PubChem BioAssay (Tox21)",
  "note": "Records with an inconclusive call do not appear. A call without a number means that no potency is given here. Values without a mark were called inactive. Activity calls are given as the source filed them. Calls follow the shape of the dose curve; as a rule, active = well fitted activation curve with a large enough effect in the repeat runs; inconclusive = weak or mixed curves; inactive = flat fitted curve, though single readings scatter. Potency is read from the fitted curve at half-maximal effect.",
  "data": [
    {"test": "A CellTox Green Cytotoxicity Assay to monitor cytotoxicity in HepG2 cells - 32 hour (AID 1224883); also: nearly all actives have a fitted effect of over 50% in size", "conditions": "CellTox Green fluorescence; series mostly up to 76.8 µM", "from_the_text": "National Center for Advancing Translational Sciences [NCATS]\nNIH Chemical Genomics Center [NCGC]\nU.S. Environmental Protection Agency [EPA]\nNational Institutes of Environmental Health Sciences [NIEHS]\nNational Toxicology Program [NTP]\nCell-based models are critical for drug discovery. Determining the natural cytotoxic effects resulting from test compounds is an essential research activity. A CellTox Green Cytotoxicity Assay to monitor cytotoxicity in real time of continues cell culture during 40 hours of the compound treatment was used to screen Tox21 10K library compounds in HepG2 cells. CellTox Green Cytotoxicity Assay is a nonlytic, homogeneous, biofluorescent method to measure cytotoxicity in cell culture after experimental manipulation. The assay system uses a proprietary asymmetric cyanine dye that is excluded from viable cells but preferentially stains the dead cell's DNA. […] Viable cells produce no appreciable increases in fluorescence. Therefore, the fluorescence signal produced by the binding interaction with dead cell DNA is proportional to cytotoxicity.\nThe mixture of HepG2 cell suspension and reagents were dispensed at 600cells/6 ul/well in 1536-well tissue culture treated black solid bottom plates using a Multidrop dispenser. After the assay plates were incubated at a 37 C/5% CO2 incubator for 5 hours, 23 nL of compounds dissolved in DMSO, positive and negative controls was transferred to the assay plate by a pintool work station. The plates were incubated at 37 C for 40 hours. The fluorescence intensity were measured at 0h, 8h, 16h, 24h, 32h and 40h time points using ViewLux plate reader during compound treatment.", "values": [
      {"smiles": "C/C=C/C=C/CO", "Potency": "inactive"},
      {"smiles": "Cc1nn(C)c(Oc2ccccc2)c1/C=N/OCc1ccc(C(=O)OC(C)(C)C)cc1", "Potency": "inactive"},
      {"smiles": "O=C(CS)Nc1ccccc1", "Potency": "inactive"},
      {"smiles": "CCOC(=O)c1cccnc1", "Potency": "inactive"},
      {"smiles": "CCNc1cc(O)ccc1C", "Potency": "inactive"},
      {"smiles": "C[C@H](CCC(=O)O)[C@H]1CC[C@H]2[C@@H]3CC[C@@H]4C[C@H](O)CC[C@]4(C)[C@H]3C[C@H](O)[C@]12C", "Potency": "inactive"},
      {"smiles": "CCN(CC)CCOC(=O)C(c1ccccc1)C1CCCCC1", "note": "(stereo not given)", "Potency": "23.9 µM (active)"},
      {"smiles": "CCCCc1ncc(/C=C(\\Cc2cccs2)C(=O)O)n1Cc1ccc(C(=O)O)cc1", "Potency": "inactive"},
      {"smiles": "O=C(O)CC(=O)C(=O)O", "Potency": "inactive"},
      {"smiles": "CN(Cc1ccc(C(C)(C)C)cc1)Cc1cccc2ccccc12", "Potency": "inactive"},
      {"smiles": "O[C@@H](COc1cccc2ncccc12)CN1CCN(C2c3ccccc3[C@@H]3[C@H](c4ccccc42)C3(F)F)CC1", "note": "(stereo not given in full)", "Potency": "inactive"},
      {"smiles": "O=C(OCCc1ccccc1)c1ccccc1", "Potency": "inactive"},
      {"smiles": "C[N+](C)(C)CCOC(=O)CCC(=O)OCC[N+](C)(C)C", "Potency": "inactive"},
      {"smiles": "CC(C)(CO)[N+](=O)[O-]", "Potency": "inactive"},
      {"smiles": "COS(=O)(=O)C(F)(F)F", "Potency": "inactive"},
      {"smiles": "CCCOC(C(=O)OC1CCN(C)CC1)(c1ccccc1)c1ccccc1", "Potency": "21.3 µM (active)"},
      {"smiles": "CCCCCCOC(=O)NC(=N)c1ccc(NCc2nc3cc(C(=O)N(CCC(=O)OCC)c4ccccn4)ccc3n2C)cc1", "Potency": "23.9 µM (active)"},
      {"smiles": "CC[N+]1(CC)CCC(=C(c2ccccc2)c2ccccc2)C1C", "note": "(stereo not given)", "Potency": "inactive"},
      {"smiles": "CCCCC(=O)OCC(=O)[C@H]1[C@H](C)C[C@H]2[C@@H]3C[C@H](F)C4=CC(=O)C=C[C@]4(C)[C@@]3(F)[C@@H](O)C[C@@]21C", "Potency": "inactive"},
      {"smiles": "COC(=O)c1ccc(I)cc1S(=O)(=O)NC(=O)Nc1nc(C)nc(OC)n1", "Potency": "inactive"},
      {"smiles": "CCOc1ccc(N)c([N+](=O)[O-])c1", "Potency": "inactive"},
      {"smiles": "C=C(C)C(=O)OCCOCC", "Potency": "inactive"},
      {"smiles": "CC(=O)c1cccc([N+](=O)[O-])c1", "Potency": "inactive"},
      {"smiles": "CCC(C)(C)CC", "Potency": "inactive"},
      {"smiles": "C/C=C/C(=O)CC", "cytotoxicity increase": "2.71% [at 15.8 µM]"},
      {"smiles": "OCCNCc1ccccc1", "Potency": "inactive"},
      {"smiles": "Cc1cccc(Nc2ccccc2)c1", "Potency": "38.9 µM (active)"},
      {"smiles": "C[C@@H](c1ncncc1F)C(O)(Cn1cncn1)c1ccc(F)cc1F", "note": "(stereo not given in full)", "Potency": "inactive"},
      {"smiles": "CC[N+](C)(CC)CCOC(=O)C(O)(c1ccccc1)C1CCCCC1", "note": "(stereo not given)", "Potency": "inactive"},
      {"smiles": "O=S(c1cc(Cl)cc(Cl)c1O)c1cc(Cl)cc(Cl)c1O", "Potency": "inactive"},
      {"smiles": "CC1OC(=O)C(C)OC1=O", "note": "(stereo not given)", "Potency": "inactive"},
      {"smiles": "O=C(O)c1nc(Cl)c(Cl)c(Cl)c1Cl", "Potency": "inactive"},
      {"smiles": "NCC(=O)O", "cytotoxicity increase": "1.6% [at 15.8 µM]"},
      {"smiles": "CCCCCC[C@@H](O)C/C=C\\CCCCCCCC(=O)OC", "Potency": "inactive"},
      {"smiles": "C[N+]1(C)CCC(OC(=O)C(O)(c2ccccc2)C2CCCC2)C1", "note": "(stereo not given)", "Potency": "inactive"},
      {"smiles": "COc1ccc(C)cc1[N+](=O)[O-]", "Potency": "inactive"},
      {"smiles": "CCCCOC(=O)CCCCCCCC(=O)OCCCC", "Potency": "inactive"},
      {"smiles": "O=C1OC(=O)C2C3C=CC(C3)C12", "note": "(stereo not given)", "Potency": "inactive"},
      {"smiles": "CN1C[C@H]2c3ccccc3Oc3ccc(Cl)cc3[C@@H]2C1", "Potency": "26.8 µM (active)"},
      {"smiles": "CCc1c(C(=O)NN2CCCCC2)nn(-c2ccc(Cl)cc2Cl)c1-c1ccc(Br)cc1", "Potency": "inactive"}
    ]}
  ]
}
